Results on 45 sequences are retold here after publication PMC7819943, “Rice protein-binding microarrays: a tool to detect cis-acting elements near promoter regions in rice”.

In all, about 68,000 sequences were measured (“fluorescence intensity (a.u.)”: median about 9,100, highest 2% from about 16,000 on). Only a selection was taken, and the highest values are over-represented in it overall.

Chain of OsWRKY34 (Q0JBA9 entry or part of it): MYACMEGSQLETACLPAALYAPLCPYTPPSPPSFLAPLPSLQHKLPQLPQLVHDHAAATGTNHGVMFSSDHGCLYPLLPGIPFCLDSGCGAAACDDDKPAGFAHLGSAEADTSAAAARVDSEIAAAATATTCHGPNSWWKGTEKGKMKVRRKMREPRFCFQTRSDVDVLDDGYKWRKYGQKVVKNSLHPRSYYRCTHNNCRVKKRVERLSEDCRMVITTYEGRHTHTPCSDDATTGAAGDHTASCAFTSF

This assay addresses OsWRKY34 (Oryza sativa, UniProt Q0JBA9 1-250). In words: protein-binding microarray (RPBM); PBS, 2% BSA, 51.3 ng/ul salmon testes DNA, 50 uM zinc acetate, 200 nM TF, 25 C, 1 h; high values mean tight binding. Particulars: protein: recombinant; tags: N-terminal polyhistidine and DsRed monomer fusion (pET32a); label: CyDye5-dUTP incorporated in the synthesized complementary strand; 3' TTTTT single-stranded linker to array surface; dsDNA, one strand shown. The gist of the method: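 In PBS with 2% BSA, salmon testes DNA and 50 µM zinc acetate, 200 nM protein was incubated on a custom Agilent array at 25 °C for 1 h and then washed off. The array had been made double-stranded by primer extension with Cy5-dUTP and blocked with 2% BSA. The proteins were transcription factors fused N-terminally to polyhistidine and DsRed, expressed in E. coli BL21-CodonPlus and purified on Ni–NTA. The binding signal is per-feature fluorescence intensity (arbitrary units) from an Axon 4000B scanner.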
In the case of “CGTTGTTTATCTTTTCTAATGCCATGTGTATATATGATTCCGGAGTCACCTAGTGCAG”, the binding signal is 10500 fluorescence intensity (a.u.).

With “GCGGTGGCGGTTGGGGTGGCGAGTGGGGAGGAGGAGGCGGCGGAGTCACCTAGTGCAG”, the binding signal is 18900 fluorescence intensity (a.u.).

“CAAATTACTACTACCTCCGTCCCAAAATAATTGCATTTCTCGGAGTCACCTAGTGCAG”: the binding signal was 8950 fluorescence intensity (a.u.).

Regarding “GCCATCTCGCCTAAATAAAACCGCGCTACCCATCGACCGACGGAGTCACCTAGTGCAG”, the binding signal was 9280 fluorescence intensity (a.u.).

Consider “GTCGTCGCCTGCCTCTTCGTCGCCGCTCTCGTCTCCGCTCCGGAGTCACCTAGTGCAG”, for which the binding signal was 9880 fluorescence intensity (a.u.).

Turning to “TTATTTTGTGATTACTATCTCTCCGTTCATGTTTCTATCTCGGAGTCACCTAGTGCAG”, the binding signal was 16400 fluorescence intensity (a.u.).

Consider “GACACTAGGACAGTACGTAGCTACCTCTCCACTGCTCTGCCGGAGTCACCTAGTGCAG”, for which the binding signal is 8730 fluorescence intensity (a.u.).

Turning to “ATTTTAATTAATCTCGTGTTGGGTTCTTATATGGTTTTTCCGGAGTCACCTAGTGCAG”, the binding signal was 8350 fluorescence intensity (a.u.).

On to “GTGTGGTGCGAGCAGTGATATTTTCTGTGTTGGGTCTGGGCGGAGTCACCTAGTGCAG”, for which the binding signal was 8120 fluorescence intensity (a.u.).

As for “TATATATATATATATATATATATTCACAAATTATTTTTCACGGAGTCACCTAGTGCAG”, the binding signal was 23500 fluorescence intensity (a.u.).

Take “CTTGCTCTCCTCTCTCGTGCTCCATCGATCGATCGATCTCCGGAGTCACCTAGTGCAG”: the binding signal was 9660 fluorescence intensity (a.u.).

Turning to “CTTCTTCCATCCAACCCATTGCATGGTGTATTTTCCATATCGGAGTCACCTAGTGCAG”, the binding signal was 8320 fluorescence intensity (a.u.).

Consider “GGTCAAATACGTACTAAAAAGTCAACGGTGTCAAACATTTCGGAGTCACCTAGTGCAG”, for which the binding signal was 12900 fluorescence intensity (a.u.).

Take “TAAGATAAACGGTCAAACATTTGCTAAAAAGTCAACGGTGCGGAGTCACCTAGTGCAG”: the binding signal is 17300 fluorescence intensity (a.u.).

For the sequence “TTCACCCTCACTTTATTCATCTATAGTAGTTTCATCAGTTCGGAGTCACCTAGTGCAG”, the binding signal was 8060 fluorescence intensity (a.u.).

Take “ATCATTCCTAACTGCCTGGTCGTACTTCTCTGTATTTTGTCGGAGTCACCTAGTGCAG”: the binding signal was 17500 fluorescence intensity (a.u.).

For “CTATCGCCACCTTTTGCCTTGATTTCTCCTTATTGCTAAACGGAGTCACCTAGTGCAG”, the binding signal is 14600 fluorescence intensity (a.u.).

Turning to “TACCGTCGTGCTCCATCAATTCCATCTCCACGTGTTATTGCGGAGTCACCTAGTGCAG”, the binding signal was 10900 fluorescence intensity (a.u.).

Regarding “ATTGGGTTCTTGGAGCTGTTGGATTGGGTTTTTTTGGGAGCGGAGTCACCTAGTGCAG”, the binding signal is 9180 fluorescence intensity (a.u.).

For “GTAGTGCTGATGTTGTACTGTGTTTTTTTACCCGTTTTATCGGAGTCACCTAGTGCAG”, the binding signal is 11500 fluorescence intensity (a.u.).

“CGGGGTTTCACTTGGTTTTAATTGTTCCTGTGCTGCGTCGCGGAGTCACCTAGTGCAG”: the binding signal was 18700 fluorescence intensity (a.u.).

On to “CGCTTCCTCGCCGCGCGCGCGCCCGCCATCTCCTCGCCTCCGGAGTCACCTAGTGCAG”, for which the binding signal was 9350 fluorescence intensity (a.u.).

In the case of “CAACACATCTCTTGCATTTTTTTTTCTTTGCATTCTCATTCGGAGTCACCTAGTGCAG”, the binding signal was 8200 fluorescence intensity (a.u.).

As to “ACGACAAGAACCACCTCTCTCTCTCTCTCTCACTGTCCACCGGAGTCACCTAGTGCAG”, the binding signal was 9040 fluorescence intensity (a.u.).

With “GCCGTCCGCCGTGAGCCGGTGCTGTCCACGACGTCGTCTTCGGAGTCACCTAGTGCAG”, the binding signal is 9640 fluorescence intensity (a.u.).

With “AAAAACTGGGCCAGCTTTTTGTTTTTTTTACCACCCACAGCGGAGTCACCTAGTGCAG”, the binding signal was 9010 fluorescence intensity (a.u.).

For “TCTATTGGGGCGGGGTGTGGTAAGGAAATTACAGTTTGCACGGAGTCACCTAGTGCAG”, the binding signal is 17700 fluorescence intensity (a.u.).

As to “AAGGGTTATCGACCTACGCCTGCTGGCCCTTTTCGGCTTTCGGAGTCACCTAGTGCAG”, the binding signal is 9300 fluorescence intensity (a.u.).

On to “GCAACCACTGTCTCGCTCTCCGCCGCCATCGCCGCCGCCGCGGAGTCACCTAGTGCAG”, for which the binding signal is 10500 fluorescence intensity (a.u.).

“CCCACCTCCACCTCCGCCGGCCGGTACGTTTATCCACTGACGGAGTCACCTAGTGCAG”: the binding signal was 9030 fluorescence intensity (a.u.).

For the sequence “GTGTTGTGTTTATTTTTTTATAATATCCATGATTGTAATCCGGAGTCACCTAGTGCAG”, the binding signal is 9640 fluorescence intensity (a.u.).

For “TTTTGGTGGGTGGGTTTGGGACGTTGGATTGGTGGTGGACCGGAGTCACCTAGTGCAG”, the binding signal was 12600 fluorescence intensity (a.u.).

As to “CCCTATCGAACGACCACCGAAACCATCATCATTCATCACCCGGAGTCACCTAGTGCAG”, the binding signal is 9470 fluorescence intensity (a.u.).

Regarding “TTCCTTTTTCATCTTCTTTTCACATTTTTTCTTTATTTTTCGGAGTCACCTAGTGCAG”, the binding signal is 12400 fluorescence intensity (a.u.).

As to “TGCGTCCCTCTTCCTTCATTCTCCTGACGCCTAGGGCCCACGGAGTCACCTAGTGCAG”, the binding signal was 8280 fluorescence intensity (a.u.).

Turning to “ACGACCCCTCCAACACATTTCCCTCGCGTCTCGTTGCGATCGGAGTCACCTAGTGCAG”, the binding signal is 8480 fluorescence intensity (a.u.).

Turning to “GGTGGTGGTGTGAGAGCAGTAGACAGGTTTTTCTTGGGGACGGAGTCACCTAGTGCAG”, the binding signal was 8280 fluorescence intensity (a.u.).

Take “TCCTCTTCTTCTTCTTCTTCTTCTCGTGGGTGCAAGAAGCCGGAGTCACCTAGTGCAG”: the binding signal was 8380 fluorescence intensity (a.u.).

“CGTTGACTTTTTTAAATATGTTTGACCGTTTATGTTATTTCGGAGTCACCTAGTGCAG”: the binding signal is 44100 fluorescence intensity (a.u.).

As for “GTGTCCTTTTCTTTTTTTTCTTCTTTTCTTTTTCTTTTTCCGGAGTCACCTAGTGCAG”, the binding signal was 9510 fluorescence intensity (a.u.).

As to “AACCACCTGAATTTCGTCGAATTTTACCAATTCTGCTGAACGGAGTCACCTAGTGCAG”, the binding signal is 9120 fluorescence intensity (a.u.).

Consider “ATCGGCGCCGTCGACCGCGACCACCCTGCCGCCGAGCGCCCGGAGTCACCTAGTGCAG”, for which the binding signal is 10300 fluorescence intensity (a.u.).

For the sequence “CCACTCTCCGGCGCACCTATTTTCCATTTATATATATATGCGGAGTCACCTAGTGCAG”, the binding signal is 9670 fluorescence intensity (a.u.).

As to “TCACCCACCTGTTGACTACCATCACCACTCCTCGTCTGGACGGAGTCACCTAGTGCAG”, the binding signal was 8590 fluorescence intensity (a.u.).

As to “TTCTTCATTATCTCTATTTGTGGTGCTATTGGTTTATTTTCGGAGTCACCTAGTGCAG”, the binding signal is 8980 fluorescence intensity (a.u.).
